Out of some 69,000 compounds screened, about 420 (0.61%) showed an effect of 50% or more. The sample holds strong results, similar compounds and a random draw of the others, so the mix is not that of the screen.
target: T1, Histidine--tRNA ligase (Leishmania infantum) (UniProt A4I591); assay: Leishmania infantum Histidine tRNA synthetase (LdHisRS); format: functional; design: scale not given: in the data most compounds retested in dose-response had high values; settings: 30 µM
T1 sequence (whole entry): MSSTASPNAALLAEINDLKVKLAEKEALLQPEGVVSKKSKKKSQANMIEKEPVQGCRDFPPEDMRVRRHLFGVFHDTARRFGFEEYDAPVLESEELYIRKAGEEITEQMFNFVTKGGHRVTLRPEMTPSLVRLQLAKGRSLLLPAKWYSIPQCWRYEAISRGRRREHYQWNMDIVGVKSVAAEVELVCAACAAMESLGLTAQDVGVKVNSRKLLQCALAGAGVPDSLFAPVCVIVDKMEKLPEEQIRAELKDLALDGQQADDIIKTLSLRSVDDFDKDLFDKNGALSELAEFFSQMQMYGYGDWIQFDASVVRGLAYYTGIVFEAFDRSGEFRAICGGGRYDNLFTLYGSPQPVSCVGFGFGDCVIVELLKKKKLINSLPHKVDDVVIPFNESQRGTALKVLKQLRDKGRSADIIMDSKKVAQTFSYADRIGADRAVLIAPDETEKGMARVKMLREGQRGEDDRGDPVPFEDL

SMILES	Percent Effect [%]
CN(C)S(=O)(=O)N1CC[C@]2(O)CCN(CCc3cccc(F)c3)C[C@@H]2C1	43.4
CCN(CC1CCOCC1)C(=O)Cn1cccc(C(F)(F)F)c1=O	13.2
Cc1cc(N2CCOCC2)ccc1NC(C)c1nc(C(C)C)no1 (stereo unspecified)	39.1
CCN(CC)[C@H]1COC[C@@H]2CN(Cc3cnn(C)c3)C[C@@H]21	15.8
c1cncc(-c2ccc3c(c2)C2(CCNCC2)CC3)c1	-17.2
CC(=O)N1CCN(C(=O)Cc2cnc(-c3c(Cl)cccc3Cl)s2)CC1	-1.1
Cn1cc(CN2CC[C@@H]3[C@H]2CCC(=O)N3c2ccccc2)cn1	5.56
Cc1ccnc(OC[C@]23COC[C@H]2CN(C(=O)C2=CCCCC2)C3)n1	5.56
c1ccc(-n2ccc(CNCC3CCCN3c3cccnn3)n2)cc1 (stereo unspecified)	25.4
COCC(=O)N1CC[C@]2(O)CCN(Cc3cccnc3OC)C[C@@H]2C1	17.1
O=C(NCc1ccco1)[C@@H]1CC[C@@H]2[C@@H](CCN2CC2CC2)O1	23.3
Cc1ccccc1-c1noc(CN2CCc3cncnc3C2)n1	-42.2
O=C(Cc1ccsc1)N1C[C@@H]2COC[C@]2(COc2cccnc2)C1	15.4
Nc1cccnc1N1CCN(c2ccccc2)CC1	8.33
CN(CCCOc1ccccc1Cl)C(=O)CN1C(=O)CCNC1=O	14.2
O=c1[nH]c2cc3c(cc2cc1CN1CCCC1c1ccccn1)CCC3 (stereo unspecified)	43.4
Cn1cc(NC(=O)NCc2ccsc2)ccc1=O	126
COCC(O)CNc1cncc(Br)c1 (stereo unspecified)	60.3
CC(C)NC(=O)N1CCCCC1c1nnc2n1CCNC2 (stereo unspecified)	30.3
Cc1ccc(N2CC[C@@H]3O[C@@H](c4ccncn4)C[C@H]3C2)nn1	16.2
COCCN1CCN(Cc2ccc(C(C)=O)cc2)[C@H]2CS(=O)(=O)C[C@H]21	22.2
O=C(Nc1c(N2CCCC2)cccc1N1CCCC1)c1ccccn1	84.6

SMILES	Percent Effect [%]
Cn1nc2c(cc1=O)CN(Cc1nc(-c3ccccn3)no1)CC2	99.1
CCNC(=O)CN1CCN(c2cc(C)nc(-c3ccncc3)n2)CC1	30.1
CCN1C[C@H]2CCN(C(=O)Cc3cccc(OC)c3)CC[C@H]2S1(=O)=O	19.2
Cc1cc(N2CCC(C(=O)N(C)C)CC2)nc(-c2ccncc2)n1	17.1
Cc1nc(CN2CC[C@H]3[C@H]2CCN3c2nncs2)cs1	17.5
O=C(NCC1CC1)[C@@H]1CCO[C@@H]2CCN(Cc3ccsc3)C[C@H]21	20
CN(C)c1nc2c(c(N3CCc4c(c(CO)nn4C)C3)n1)CCNC2	11.4
Cc1cccnc1NC(=O)NCc1ccc(N2CCNC(=O)C2)cc1	84.9
CCn1nnc2c1C(COCC(=O)N(C)C)CN(Cc1ccoc1)C2 (stereo unspecified)	5.66
Cc1ccc(CNC(C)(C)c2noc(C(C)(C)C)n2)o1	27.1
CC1=C(C#N)C(=O)NC(=O)/C1=C\c1c(C)nn(-c2ccc(Cl)cc2)c1O	51.5
Cn1ncc2c1NC(=O)CC2c1c(Cl)cccc1Cl (stereo unspecified)	25
CN(Cc1cccs1)C(=O)c1ccc(=O)n(C)c1	11.3
Cc1ccc(N2CCCC(NCc3ccc(C)s3)C2)nn1 (stereo unspecified)	12.3
Cc1nc(-c2cc(Cl)c3c(c2)CC(CN)O3)c[nH]1 (stereo unspecified)	40.5
CCS(=O)(=O)c1cccc(C(=O)Nc2cccc3c2C(=O)N(C)C3=O)c1	21.5
CC(=O)c1c(C)nn(CC(=O)Nc2ccc(Br)cc2)c1C	71.3
NC(=O)c1ccc(N2CCCCC2)c(NC(=O)c2cc(Br)ccc2F)c1	36.8
COc1ccc(NC(=O)N(C)Cc2ccco2)cn1	16
O=c1[nH]c2cc3c(cc2cc1CN1CCCC1c1ccccn1)OCO3 (stereo unspecified)	14.5
O=C([C@@H]1CC[C@@H]2[C@@H](CCN2CCOCc2ccccc2)O1)N1CCCC1	16
COc1ccc(CC(=O)N(C)c2cccnc2N(C)C)c(Cl)c1	57.1

SMILES	Percent Effect [%]
Cc1nnc(NCc2ccccc2S(=O)(=O)N(C)C)c(C#N)c1C	22
CCC(=O)Nc1cc(Br)cnc1OCC(F)(F)F	14
COc1ccc(CC(=O)N2CC[C@@H]3NC(=O)CC[C@@H]32)cc1	8.77
COCCOc1ncccc1NCc1nc2ccccc2n1C	15.7
Cc1n[nH]c(C)c1-c1cc(-c2ccc[nH]2)nc(N)c1C#N	27.5
CCN(CCN1CCOCC1)C(=O)c1cccnc1	5.71
Cc1nnc(NCCc2coc(-c3ccc(F)cc3)n2)c(C#N)c1C	48.6
CCOc1cc(N2CCN(C(=O)c3ccc(OC)cc3)CC2)nc(C)n1	5.98
O=C(Cc1ccsc1)N1C[C@H]2CCC[C@@]2(COCc2ccccn2)C1	7.92
CCn1cc(CNc2ccc(Br)c(OC)c2)cn1	16.9
CN(Cc1nccs1)c1nccc(N2CCN[C@H]3CS(=O)(=O)C[C@H]32)n1	14.5
Cn1cccc(NC(=O)N2CCC(CSc3ccccc3)C2)c1=O (stereo unspecified)	78.1
Cn1cc(NC(=O)N2CCC(CN3CCCC3)CC2)ccc1=O	6.38
c1cc(-c2ccc3c(c2)CCC32CCN(c3nncs3)CC2)co1	75.8
Cc1cc(CN2CCc3nn(C)c(=O)cc3C2)on1	103
COc1cccc(-c2n[nH]c3c2CN(C(=O)c2cc(C)n(C)n2)CC3)c1	0
O=C1CC[C@H]2CN(c3ncc(F)cn3)CC[C@H]2N1CCc1ccccn1	4.84
COCc1nc(CN2CCOC(CNc3cccnn3)C2)cs1 (stereo unspecified)	35.1
COC(=O)c1ccc(CNC(=O)Nc2ccc(=O)n(C)c2)cc1	120
Cc1ncc2c(n1)CN(Cc1nnc(Cc3ccccc3)o1)CC2	55.4
Cc1cc(C(=O)NCc2cccnc2N2CCc3ccccc3C2)[nH]n1	21.4
Cc1nnc([C@@H]2CC[C@@H]3[C@@H](CCN3C3CCC3)O2)o1	5.26

SMILES	Percent Effect [%]
Cc1ccc(CN2CC[C@H]3[C@@H]2CCC(=O)N3CCN2CCCC2)s1	5.11
CCS(=O)(=O)c1ccc(N2CCC(N)CC2)cc1	11.6
Cn1cc(NC(=O)Nc2cccc3cccnc23)ccc1=O	114
Cc1noc([C@]23COC[C@H]2CN(C(=O)Cc2ccsc2)C3)n1	9.91
Cc1ccc([C@@]2(O)CC[C@@H]3CN(S(=O)(=O)c4cn(C)nc4C)C[C@@H]32)cc1	-15.8
Cc1cccc(COC[C@H]2CC[C@H]3[C@H](CCN3C(=O)CC3CC3)O2)n1	13.9
CC(=O)N1CCCCC[C@@H]2[C@@H]1[C@H](c1cccc(F)c1)CN2CCC(N)=O	13
Cc1ccc2[nH]c(CO[C@H]3CN(c4ccc(C#N)cn4)C[C@H]3F)nc2c1	69.4
Cn1nc2c(cc1=O)CN(Cc1nc(-c3cccnc3)no1)CC2	10.3
CNc1nc(C(=O)N2C[C@H]3CC[C@@H]2CN(C2CCOCC2)C3)cs1	4.17
O=C1NCC2(CCCN(C(=O)Cn3nc4ccccc4n3)CC2)O1 (stereo unspecified)	6.45
CN(C)C(=O)c1nc2c(s1)CCCN2Cc1ccccc1	-245
Cc1ccc(CN2CC[C@H]3[C@H]2CCN3S(C)(=O)=O)s1	20
CCCc1ccc(CN2CCC3(CC2)CNC(=O)C3)o1	11.7
COCc1nc2cc(NCc3cc[nH]n3)ccc2o1	106
COCCN1CCCn2cnc(CNC(=O)N(C)C)c2C1	9.4
CNc1cc(C)nc(-c2cc(NC)nc3[nH]ccc23)n1	-2.04
O=C(C[C@@H]1COC[C@H]2CN(Cc3ccccc3)C[C@@H]12)N1CCCC1	23.1
Cc1noc([C@H]2C[C@H]3OCC[C@H]3N(C3CCC3)C2)n1	-1.06
Cc1noc(C)c1C(=O)N1C[C@H]2CCC[C@@]2(COc2ccccn2)C1	17.6
COCCCN(C)C(=O)Cn1cccc(OC)c1=O	107
CC(C(=O)Nc1ccc(Cl)cn1)N1CCc2nn(C)c(=O)cc2C1 (stereo unspecified)	102

SMILES	Percent Effect [%]
Nc1ccnc(-c2cc(NC3CCNCC3)nc3[nH]ccc23)c1	41
O=C1CC(c2cccnc2)c2c(c(C(=O)O)cn2-c2ccc(Cl)cc2)N1 (stereo unspecified)	27.2
Cc1nccc(-c2cccc(NCC(=O)N3CCNC(=O)C3)c2)n1	14.9
CC(=O)N1CCN2C[C@H](CO)[C@@H](c3ccccc3)[C@H]2C1	2.04
COc1ccccc1S(=O)(=O)Nc1cnc(O)cc1C	20.5
Cc1cc2nc(SCC(=O)N3CCCCC3)n(C)c(=O)c2[nH]1	10.5
CCC(=O)Nc1cc(Br)cn(C)c1=O	103
Cc1cccc(CN2C[C@@H]3CN(C(=O)c4ccsc4)C[C@@H]3C2=O)n1	28.6
Cn1cc(NC(=O)N2CCC(NS(C)(=O)=O)CC2)ccc1=O	91.5
Cc1ccc(C(=O)N2C[C@@H]3CC[C@H](C2)N(CC2CCC2)C3)s1	21.9
CC(C)Oc1cccc(CN(C)C(=O)Nc2cccn(C)c2=O)c1	13.9
CCn1cc(CNc2ccc(F)c(F)c2)cn1	3.54
COc1ccccc1S(=O)(=O)N1CCN(C)[C@@H]2CS(=O)(=O)C[C@@H]21	-6.67
O=C1[C@H]2CN(C3CCOCC3)C[C@H]2CN1Cc1cccc(F)c1	19.7
CC(C)n1nc2c(cc1=O)CN(c1ncnc3ccsc13)CC2	11.7
COCc1csc(NC(=O)NCc2ccsc2)n1	14.3
COc1ccc(CN2C[C@@H]3CN(Cc4ccncc4)C[C@@H]3C2=O)cc1	13.6
O=C(Cc1ccco1)N1C[C@H]2CCC[C@@]2(COCC2CC2)C1	20

Source: ChEMBL document CHEMBL3988442, “University of Dundee, Small-Polar-MMV Screening Library” (2021)
